Results as given in PMC4336329 (PLoS ONE, 2015).
The whole screen tested about 310,000 compounds, of which about 14,000 (4.5%) showed an effect of 50% or more. The effect is printed as a negative number. Only a selection was taken, and strong results are over-represented in it overall.

Each compound was assayed against human ether-à-go-go-related gene (hERG) potassium channel (human, UniProt Q12809) (assay: primary screen, population patch clamp on CHO cells stably expressing hERG; higher = less effect of the substance).
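Note: peak tail current of the secondary pulse compared with the same well before compound.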

Chain of human ether-à-go-go-related gene (hERG) potassium channel (Q12809 whole entry, looked up): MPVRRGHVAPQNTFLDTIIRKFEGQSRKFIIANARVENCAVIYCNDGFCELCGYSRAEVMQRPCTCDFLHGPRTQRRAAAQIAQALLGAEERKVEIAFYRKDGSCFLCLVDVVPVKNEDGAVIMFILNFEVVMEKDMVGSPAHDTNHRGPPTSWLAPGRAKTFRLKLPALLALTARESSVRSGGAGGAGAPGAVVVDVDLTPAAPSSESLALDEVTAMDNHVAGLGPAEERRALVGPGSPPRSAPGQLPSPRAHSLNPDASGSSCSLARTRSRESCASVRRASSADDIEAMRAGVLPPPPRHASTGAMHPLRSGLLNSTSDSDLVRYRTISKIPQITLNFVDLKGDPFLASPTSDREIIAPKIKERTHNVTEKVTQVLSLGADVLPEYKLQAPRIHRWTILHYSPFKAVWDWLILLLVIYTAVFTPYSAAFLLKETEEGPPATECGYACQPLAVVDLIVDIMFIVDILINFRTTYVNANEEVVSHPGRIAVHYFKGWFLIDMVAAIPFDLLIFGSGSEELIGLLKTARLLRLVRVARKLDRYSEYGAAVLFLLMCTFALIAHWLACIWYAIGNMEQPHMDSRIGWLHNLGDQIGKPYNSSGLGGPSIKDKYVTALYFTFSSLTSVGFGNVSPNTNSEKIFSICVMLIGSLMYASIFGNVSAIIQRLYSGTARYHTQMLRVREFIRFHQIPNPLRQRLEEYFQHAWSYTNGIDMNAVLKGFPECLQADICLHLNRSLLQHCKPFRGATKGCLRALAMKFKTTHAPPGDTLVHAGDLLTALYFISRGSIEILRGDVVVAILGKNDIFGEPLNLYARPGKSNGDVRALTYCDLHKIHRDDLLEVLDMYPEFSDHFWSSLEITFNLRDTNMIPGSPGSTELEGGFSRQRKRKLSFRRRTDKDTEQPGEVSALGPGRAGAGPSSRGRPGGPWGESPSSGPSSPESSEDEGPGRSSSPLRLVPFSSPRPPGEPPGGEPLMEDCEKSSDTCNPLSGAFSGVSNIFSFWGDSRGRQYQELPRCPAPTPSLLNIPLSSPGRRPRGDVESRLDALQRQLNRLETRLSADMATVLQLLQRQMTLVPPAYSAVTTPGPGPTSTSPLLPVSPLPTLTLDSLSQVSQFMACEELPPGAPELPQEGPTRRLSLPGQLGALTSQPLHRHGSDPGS

SMILES	hERG current change (%, negative = inhibition) at 10uM
COc1ccc(C2(C)ON(c3ccccc3C(F)(F)F)C2=O)cc1 (centres unmarked)	5.36%
O=S(=O)(c1cccs1)N1CN(Cc2ccc(Cl)cc2)c2nc3ccccc3nc21	3.75%
O=C(CSc1nc2c(sc3ccccc32)c(=O)n1CCO)NCc1ccco1	-18.2%
COc1ccc(N2CCN(C(=O)CCc3nnc4ccc(N5CCOCC5)nn34)CC2)cc1	-5.83%
Cc1sc(NC(=O)c2ccco2)c(C(c2ccncc2)N2CCOCC2)c1C (centres unmarked)	-37.1%
Cc1cccc(-n2cnc3cc(C(=O)N4CCCCC4)ccc32)c1	-21.3%
O=C(NCc1cccnc1)c1nc(-c2ccccc2)n(-c2ccccc2)n1	-14.7%
NS(=O)(=O)c1ccc(NC(=O)CSc2nnc(-c3ccc(O)cc3)o2)cc1	25.1%
CCOc1ccc(OCCCC(=O)Nc2nc3ccccc3[nH]2)cc1	12%
CCOC(=O)CC1(c2ccc(OC)c(OC)c2)C(=O)c2ccccc2C1=O	-1.97%
BrC(=C\c1ccccc1)/C=N/N1CCN(Cc2ccccc2)CC1	4.34%
C=CCC1(CC=C)CCCN1C(=O)C1CCC(=O)N(CCc2ccc(Cl)cc2)C1 (centres unmarked)	-60%
COc1ccc(Cn2cc3c(-c4ccc(F)cc4)nnc-3c3cc(OC)c(OC)cc32)cc1	-88.2%
O=C(c1ccccc1)c1cccc(NC(=O)C2CC2)c1	0.476%
CCCc1nn2c(=O)cc(CSCC(=O)Nc3ccc(F)cc3)nc2s1	-1.51%
Cc1ccc(NC(=O)COC(=O)c2cccc(OC(F)F)c2)cc1S(=O)(=O)N1CCCCC1	-21.1%
Cc1c(C(=O)NCCSCc2ccc(F)cc2)cnn1-c1ccc(Cl)cc1	-34.6%
O=C1COc2ccc(S(=O)(=O)N3CCCCC3)cc2N1	20%
OC(C#CCCN1CCCCC1)(c1ccccc1)c1ccccc1	-53.8%
Cc1nc(=O)c(-c2ccccc2)c(C)n1-c1ccc(O)cc1	9.6%
CN(C)C(=O)c1ccccc1Sc1cc(Cl)ccc1Cl	-14.5%
COC(=O)C(NC(C)=O)(Nc1nc2c(s1)CCCC2)C(F)(F)F (centres unmarked)	-4.29%
Cc1ccc(N2C(=O)C(CN3CCCC3)C2c2ccccc2)cc1 (centres unmarked)	-78.5%

SMILES	hERG current change (%, negative = inhibition) at 10uM
O=C(O)C(=O)O.OCCNCCCOc1ccc(Cl)cc1Br	-54.9%
O=C(OCC(=O)N1CCN(c2ccccc2)CC1)c1cc(Cl)ccc1[N+](=O)[O-]	-37%
CCN1CCN(CCc2nc3cc(NC(=O)COc4ccccc4)ccc3n2C)CC1	-49.8%
COc1cccc(N2CCN(S(=O)(=O)c3ccc(-n4cnnn4)cc3)CC2)c1	16.6%
COc1ccc(OC)c(/C=C/C(=O)Oc2ccc(C(C)=O)cc2)c1	13.8%
CC(C)=C1C2CCC1C1C(=O)N(NC(=O)c3ccco3)C(=O)C21 (centres unmarked)	-4.72%
Cc1cccc(NC(=O)CSc2nc(COc3ccccc3)nc3ccccc23)c1C	13.5%
O=C1CSC(=S)N1c1ccc(Cl)c(Cl)c1	20.7%
CCN(CC)S(=O)(=O)c1ccc(NC(=O)CSc2ncnc3ccccc23)cc1	-8.71%
CCC(NC(=O)Nc1ncccc1C)(C(F)(F)F)C(F)(F)F	-3.33%
O=C(CN1CCN(S(=O)(=O)c2ccc(Cl)cc2)CC1)c1ccc(O)c(O)c1	-59.5%
O=[N+]([O-])c1ccc(N(CC(O)CN2CCCCC2)S(=O)(=O)c2ccccc2)cc1 (centres unmarked)	-74%
Cc1cc(Cn2nc(-c3ccccc3)cc2C(=O)NCC2CC2)on1	9.32%
COC(=O)[C@@]12CCCN1[C@H](c1ccc(-c3ccc(OC)cc3)c(OC)c1)[C@@H]1C(=O)N(C)C(=O)[C@@H]12.O=C(O)C(F)(F)F	-9.37%
O=[N+]([O-])c1cccc(C2N3CCCN23)c1 (centres unmarked)	12.3%
C/C(=C\c1ccc2c(c1)OCO2)C1Nc2cccc3cccc(c23)N1	16.8%
COc1ccc(-c2csc(N(CC3CCCO3)C(=O)c3cccs3)n2)cc1 (centres unmarked)	-11.4%
NC(=O)CSc1oc(-c2ccc(F)cc2)nc1S(=O)(=O)c1ccccc1	-8.24%
CCOC(=O)Cc1nc2cc(Cl)ccc2o1	10.7%
Cc1cc(C)n2cc(CSc3ncn[nH]3)nc2n1	0.809%
N#Cc1ccc(CN2CCN(CC(=O)NCCc3ccc(Cl)cc3Cl)CC2)cc1	-68.8%
Cn1nc(C(=O)Nc2nc3ccccc3[nH]2)c2ccccc2c1=O	-47.1%
O=[N+]([O-])c1ccc(CSc2nc3ncc(Br)cc3[nH]2)cc1	6.04%

SMILES	hERG current change (%, negative = inhibition) at 10uM
CC1(C)Cc2c(cnn2-c2ccc(F)cc2)C(NC(=O)C2=NNC(=O)CC2)C1 (centres unmarked)	-68.4%
O=C(CN1CCN(c2ccc(F)cc2)CC1)Nc1ccc2c(c1)OCCO2	4%
CSc1ncccc1C(=O)N1CCCC(N2CCN(c3ccccc3F)CC2)C1 (centres unmarked)	-12.4%
CCn1c(=O)c(C(=O)NNC(=O)c2cccc(Cl)c2)c(O)c2ccccc21	32.4%
O=C(Nc1ccccc1)c1ccco1	15%
CC1CC(C)CN(Cc2nc(N)nc(Nc3ccccc3)n2)C1 (centres unmarked)	-64.8%
Cc1cc(C)nc(OC(C(=O)O)C(OCCc2ccccc2)(c2ccccc2)c2ccccc2)n1 (centres unmarked)	16.3%
CCCN1C2CCCC1CC(NC(=O)c1ccccc1OC)C2 (centres unmarked)	-3.42%
COc1ccc(N2CCN(S(=O)(=O)CCNC(=O)COc3ccccc3OC)CC2)cc1	-1.02%
NC(=O)NC(=O)C(c1ccccc1)N1CCN(S(=O)(=O)Cc2ccccc2)CC1 (centres unmarked)	-18.9%
CC(=O)N1CCN(Cc2nc3cc(NC(=O)c4ccc(Cl)cc4)ccc3n2C)CC1	-65.8%
COc1ccc(N(CC(O)Cn2c(C)nc3ccccc32)S(=O)(=O)c2ccccc2)cc1 (centres unmarked)	4.8%
CCN(CCCNC(=O)COc1cc(=O)n(CC)c2ccccc12)Cc1ccccc1	-19.8%
C(=C\c1ccccc1)/C=N/Nc1nc(N2CCOCC2)nc(N2CCOCC2)n1	-9.68%
c1ccc(Oc2ccc(-c3ccnc4ncnn34)cc2)cc1	10.7%
Cc1onc(-c2c(Cl)cccc2Cl)c1C(=O)NCCCN1CCOCC1	3.09%
C/C(=N\NC(N)=S)c1cccnc1	2.44%
Nc1ccccc1Nc1ccccc1	-13.6%
CC(NC(=O)c1ccc(NC2=NC3CS(=O)(=O)CC3S2)cc1)c1ccccc1 (centres unmarked)	12.9%
O=C(NCCc1ccco1)C(=O)NCC1OCCCN1S(=O)(=O)c1cc(F)ccc1F (centres unmarked)	-8.36%
COc1ccc(-c2nnc(SCC(=O)c3cccs3)o2)cc1	-8.4%
O=C(O)c1ccc(Oc2ccccc2)o1	23.2%
CC1(C)CC(=O)C2=C(C1)N(c1cccnc1)C(N)=C(C#N)C2c1cccs1 (centres unmarked)	-5.86%

SMILES	hERG current change (%, negative = inhibition) at 10uM
O=C(NC1CCN(Cc2ccccc2)CC1)c1cncc(Br)c1	-64.1%
COc1ccc(CN(C)CC(=O)N(C)CC(=O)Nc2ccccc2Br)cc1F	-39.1%
O=C(CCCOc1ccccc1)Nc1ccc(Cl)cn1	-3.18%
Cc1cc(Cl)ccc1OC(C)C(=O)OCC(=O)Nc1ccc2[nH]c(=O)[nH]c2c1 (centres unmarked)	-3.04%
CCc1ccc(NC(=O)NCCCN2CCCC2=O)cc1	0.255%
CCOC(=O)[C@H]1[C@H]2COc3ccc(Cl)cc3[C@@H]2N2C(=O)c3cc(Cl)ccc3NC(=O)[C@@]12C	3.59%
COc1cccc(COc2ccc(N(C)S(=O)(=O)c3ccccc3)cc2)c1	3.08%
O=C(CN(C1CCCCC1)S(=O)(=O)c1ccc(Cl)cc1)NCc1ccncc1	-69.8%
O=C(Cn1nc(CNc2ccc(Cl)cc2)[n+]2c1CCCCC2)c1ccc(Cl)cc1.[Br-]	-8.17%
CCN(CC(=O)NCc1ccc(Cl)cc1)C(=O)COc1cccc(Cl)c1	-73.5%
CN(C)NC1=CC(=[N+]2CCCC2)CC(C)(C)C1.[I-]	14.6%
O=c1c(Cc2ccc(F)cc2)c(O)ccn1Cc1ccc(Cl)cc1Cl	6.08%
CN1CCc2c(sc3c2c(=O)n(-c2ccccc2)c2nnc(SCc4ccc(Cl)cc4)n32)C1	-2.08%
CCOC(=O)C1(CCc2ccccc2)CCN(C(=O)CN2CCOC2=O)CC1	14.6%
Cc1cc(C(=O)Nc2ccccc2C)c2ccccc2n1	14.1%
COc1cc(/C=N\NC(=O)c2cccnc2)ccc1OC(=O)c1ccccc1Cl	-7.3%
CN1CCN(S(=O)(=O)c2ccc(N(C)Cc3ccc(OC(F)F)cc3)c([N+](=O)[O-])c2)CC1	-60.8%
CN(CC(=O)OCC(=O)Nc1ccccc1)S(=O)(=O)c1ccc(Cl)cc1	-19.9%
O=[N+]([O-])c1ccc(C(=S)N2CCN(Cc3ccccc3)CC2)cc1	-57.6%
CCOc1cccc(CN2CCCC(C(=O)c3cccc(C(F)(F)F)c3)C2)c1O (centres unmarked)	-67.9%
